# From publication PMC5540273 (PLoS ONE, 2017)
# Key:
# Settings in all cases: concentration: 1 μM, replicates: in singlicate; n = 1
# FGFR4 = test system: FGFR4
# FGR = test system: FGR
# FLT1 = test system: FLT1
# FLT3-autoinhibited = test system: FLT3-autoinhibited
# FLT3 = test system: FLT3
# FLT4 = test system: FLT4
# FRK = test system: FRK
# FYN = test system: FYN
# GAK = test system: GAK
# GCN2(Kin.Dom.2,S808G) = test system: T1, GCN2(Kin.Dom.2,S808G)
# T1 construct: gene EIF2AK4
# 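Further: KINOMEscan kinase panel screen.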
Structure (SMILES),%Inh (FGFR4) [%],%Inh (FGR) [%],%Inh (FLT1) [%],%Inh (FLT3-autoinhibited) [%],%Inh (FLT3) [%],%Inh (FLT4) [%],%Inh (FRK) [%],%Inh (FYN) [%],%Inh (GAK) [%],"%Inh (GCN2(Kin.Dom.2,S808G)) [%]"
CSc1nn2c(=O)cc(N3CCOCC3)nc2n1Cc1cccc(Cl)c1Cl [GSK2347225],15,30,24,0,0,0,11,17,9,1
CCc1nc(-c2cccc(C)c2)c(-c2ccnc(NC(=O)c3ccccc3)c2)s1,0,35,0,1,0,8,0,0,33,0
CC(=O)Nc1n[nH]c2ncc(-c3ccccc3)cc12 [SB-548492],0,16,25,47,74,0,0,0,31,27
Cc1cccc(-c2nc(Nc3ccc4[nH]nnc4c3)c3ccccc3n2)n1 [GW867587],0,0,0,0,0,0,0,0,0,0
COc1cc2ncnc(Nc3ccc(OCc4ccccc4Br)c(Cl)c3)c2cc1OC.Cl [GI261590],9,43,23,0,0,0,6,0,0,24
Fc1ccc(Nc2nccc(-c3c(-c4ccc(Cl)cc4)nn4ncccc34)n2)cc1F [GW829058],5,12,8,14,40,1,32,7,14,3
FC(F)(F)c1cc(Nc2nccc(-c3c(-c4ccc(Cl)cc4)nn4ncccc34)n2)ccc1Cl [GW829351],0,0,0,0,0,0,0,0,0,0
Cc1cc(N2CCC(NS(=O)(=O)c3ccc(F)cc3)CC2)nc(Nc2cccc(C#N)c2)n1.O=C(O)C(F)(F)F [GSK1653537],0,26,35,0,4,0,8,19,0,6
CC(C)N1CCC(n2cnc(-c3ccc(F)cc3)c2-c2ccnc(N)n2)CC1 [SB-223132],0,16,0,0,0,0,1,0,2,0
O=C(c1ccc(-c2cc(-c3c[nH]nc3-c3ccccn3)ccn2)cc1)N1CCCC1 [GW792479],0,17,18,0,8,0,0,5,33,0
Cl.Cl.c1ccc(-c2cc3ccncc3cc2OC2CCNCC2)cc1 [GSK1122999],30,23,28,0,4,22,0,44,12,11
Nc1nc(-c2cccnc2)c(-c2ccnc3ccccc23)s1 [GW684083],0,24,29,0,16,0,5,12,77,24
CCC(CC)(CC)n1cnc2c(N)ncnc21 [SKF-97620],4,4,4,19,11,0,23,7,3,0
CN1CCC(n2cnc(-c3ccc(F)cc3)c2-c2ccnc(NC3CCNCC3)n2)CC1 [SB-229482],0,0,0,0,27,0,0,1,0,0
Fc1cccc(COc2ccc(Nc3ncnc4nn5ccccc5c34)cc2Cl)c1 [GW689066],0,4,20,0,0,0,0,0,0,0
O=C(Nc1ccccc1)Nc1ccc(Oc2ccc3nccn3n2)cc1,63,19,51,0,25,6,0,0,0,16
Nc1nc(-c2ccc3c(N)n[nH]c3c2)cc(N2CCCCC2)n1 [GSK2228768],0,12,24,0,0,1,0,18,0,0

Structure (SMILES),%Inh (FGFR4) [%],%Inh (FGR) [%],%Inh (FLT1) [%],%Inh (FLT3-autoinhibited) [%],%Inh (FLT3) [%],%Inh (FLT4) [%],%Inh (FRK) [%],%Inh (FYN) [%],%Inh (GAK) [%],"%Inh (GCN2(Kin.Dom.2,S808G)) [%]"
CC(C)(C)OC(=O)NC1CCCN(c2cc(-c3ccc4c(N)n[nH]c4c3)nc(N)n2)C1 (stereo not drawn) [GSK2286096],14,4,9,0,0,0,2,26,42,0
CN1c2ccc(-c3ccc(C(=O)NCCO)cc3)cc2-c2[nH]ncc2S1(=O)=O,8,34,11,20,37,7,1,15,21,34
Cn1cc(-c2ccc3c(c2)CCN3C(=O)Cc2cccc(C(F)(F)F)c2)c2c(N)ncnc21 [GSK2606414],0,0,31,3,28,22,0,13,3,5
CSc1ccc(NC2=C(c3ccccc3Cl)C(=O)NC2=O)cc1 [SB-342411],16,14,6,0,0,1,9,0,14,0
CS(=O)(=O)CCNCc1ccc(-c2ccc3ncnc(Nc4ccc(OCc5ccccc5)c(Cl)c4)c3c2)o1.Cl [GW574783],0,9,26,0,11,0,0,14,0,16
COC(=O)c1c(-c2ccccc2)c2cc(Cl)ccc2c(=O)n1Cc1ccc(S(C)(=O)=O)cc1,6,0,0,2,0,8,22,0,100,0
Fc1cccc(COc2ccc(Nc3ncnc4sc(-c5ccc[nH]5)cc34)cc2Cl)c1 [GW707818],12,3,22,7,0,3,0,45,4,0
N#Cc1ccc(Oc2ccc(Nc3ncnc4cc[nH]c34)cc2Cl)cc1,27,22,8,15,10,0,23,20,17,10
FC(F)(F)c1ccc(-c2nn3ncccc3c2-c2ccnc(Nc3cccc(C(F)(F)F)c3)n2)cc1 [GW828205],3,58,12,0,0,8,0,0,0,0
CCn1c(-c2ccncc2)nc2cnccc21 [SB-735216],11,3,4,20,15,5,0,19,13,12
Cl.c1ccc(Cn2ncc3cc(Nc4ncnc5ccccc45)ccc32)cc1 [GW273749],5,31,17,7,0,8,0,36,23,0
O=C(Nc1n[nH]c2nc(-c3ccco3)c(Br)cc12)c1ccc(CN2CCCC2)cc1.O=C(O)[C@H](O)[C@@H](O)C(=O)O [SB-742352],0,3,34,51,95,1,0,0,0,0
COc1cc2c(Nc3cccc(NC(=O)c4ccccc4)c3)ncnc2cc1OCCCN1CCOCC1 [GSK223810],3,0,61,0,6,28,17,24,16,0
COc1ccc(NC(=O)Nc2ccc(C)c(-c3ccc(C(=O)Nc4ccncc4)cc3)c2)cc1 [GSK1398475],5,27,26,0,85,15,23,41,0,0
COC(=O)c1cccc(NC(=O)NCCNc2ccnc(Nc3ccc(F)cc3)n2)c1 [GSK1379883],0,9,28,0,0,17,1,0,0,6
COc1ccc(Nc2nccc(N3CCC(NC(=O)Nc4ccc5c(c4)OCO5)C3)n2)cc1 (stereo not drawn) [GSK1379745],4,28,37,0,45,12,14,3,11,2
